# FMDV antiviral – blocks foot and mouth disease virus; FMDV antiviral cell-based qHTS; Potency, µM (series often up to 57.9 µM), inactives show top-dose activity change, negative = inhibition, hits mostly inhibitors; actives 1.2% (n = 410,000); AID 1159524; calls by dose curve; tested in HEK293T cells; also: read-out not given here; potency is read from the fitted curve at half-maximal effect; nearly all actives have a fitted effect of over 45% in size
# Marburg entry inh – inhibitors of Marburg virus binding or cell entry | Marburg virus pseudotyped entry inhibition, cell reporter | Potency, µM (top dose mostly 37.8 µM), for inactives: at the highest dose activity change, negative = inhibition, actives largely listed as inhibitors | actives 1.8% (n = 300,000); calls by dose curve; tested in HEK293 cells; also: potency is read from the fitted curve at half-maximal effect
# Lassa entry inh – Lassa virus entry inhibition; actives 1.2% (n = 300,000); AID 540256; Potency, µM (titrated, usually from 37.9 µM), without a hit: at the highest dose activity change, negative = inhibition, hits mostly inhibitors; Lassa virus pseudotype entry inhibition, cell reporter; calls by dose curve; tested in HEK293 cells; also: potency is read from the fitted curve at half-maximal effect; nearly all actives have a fitted effect of over 50% in size
# HCV inhibitor – inhibitors of hepatitis C virus infection. AID 651820. actives 3.4% (n = 340,000). Huh7.5.1 HCVcc-Cre infection, luciferase reporter, 44 h. Potency, µM (series often up to 41.8 µM), inactives show top-dose activity change, negative = inhibition, actives largely listed as inhibitors; also: potency is read from the fitted curve at half-maximal effect
#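 Reporter virus HCVcc-Cre (~0.5 moi) infects cells exposed to compound; seeding density 1,000 cells/well with 4 h settling beforehand. Luminescence, 15 sec read, taken 44 h post-infection following a 15 min RT substrate incubation.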
# HCMV inh – inhibitors of human cytomegalovirus. HFF cells, HCMV-luciferase reporter, 72 h; active compounds read low. activity change, negative = inhibition, % at 57.5 µM. actives 4.5% (n = 410,000). AID 1259415; in the data active = activity change below about -60%; inconclusive = no clear call, values can overlap the other calls; inactive = above about -39%
#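 Inhibition of viral replication was scored as loss of reporter luminescence in HFFs infected with HCMV-luciferase (MOI 1 PFU/cell) for 72 h; compounds tested at 2 doses, normalized to buffer and Salinomycin controls.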
# FBPA Giardia inh – inhibitors of Giardia lamblia fructose-1,6-bisphosphate aldolase | Potency, µM (series often up to 59.6 µM), inactives show top-dose activity, negative = inhibition, most hits filed as inhibitors | purified Giardia FBPA | A8B2U2 | actives 0.71% (n = 290,000); also: potency is read from the fitted curve at half-maximal effect; nearly all actives have a fitted effect of over 55% in size
# Target sequence (A8B2U2 whole entry, looked up): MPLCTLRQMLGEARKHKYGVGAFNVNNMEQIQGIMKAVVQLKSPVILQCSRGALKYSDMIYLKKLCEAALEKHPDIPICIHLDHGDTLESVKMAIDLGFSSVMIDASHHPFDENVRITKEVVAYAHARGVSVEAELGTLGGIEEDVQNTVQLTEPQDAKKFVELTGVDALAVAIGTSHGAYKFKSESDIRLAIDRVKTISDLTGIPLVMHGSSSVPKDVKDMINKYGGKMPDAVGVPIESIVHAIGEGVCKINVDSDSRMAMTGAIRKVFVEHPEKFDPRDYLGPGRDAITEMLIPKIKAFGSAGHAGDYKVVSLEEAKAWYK
#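 Giardia FBPA (40 nM reagent) was preincubated 10 min at RT with compound (up to 57.5 uM final), then substrate plus GAPDH/TPI/NAD/arsenate coupling system with diaphorase/resazurin was added; resorufin fluorescence (525/598 nm) was read after 20 min.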
# Numbers without * were called inactive; ? = inconclusive; · = no result given; ! = a repeat was not active; [ ] = dose if it differs, or a comment. Hits are enriched below; roughly 8.3% of the tested compounds scored in any of these assays. Unless noted, calls follow the shape of the dose curve; as a rule, active = well fitted curve in the direction sought with a large enough effect; inconclusive = small, poorly fitted or top-dose-only effect, or another doubt; inactive = no such curve, though single readings can be large; an effect the other way counts as inactive or inconclusive. % is scaled to controls: 0 for no effect and ±100 for the full control effect.
SMILES,FMDV antiviral,Marburg entry inh,Lassa entry inh,HCV inhibitor,HCMV inh,FBPA Giardia inh
Clc1ccc(Nc2nc(-c3ccncc3)cs2)cc1,12.4%,7.94µM*,15.3%,?,7.3,·
CSc1ccc(CNC(=O)C2CCN(c3nnc(-n4cccc4CNc4ccc(C)cc4)s3)CC2)cc1,-28.5%,-8.1%[46.1 µM],·,·,-15.0,·
CN1CCN(S(=O)(=O)c2ccc(NC(=O)C(C)(C)C)cc2)CC1,8.4%,26.0%,11.7%,7.3%,-107.8*,3.4%
CCOC(=O)Nc1ccc2c(C)cc(=O)oc2c1,65.7%,7.1%,?,-5.1%,163.7,-7.9%
N#CC(C#N)=C1C=CC=CN1/C(=C\c1ccco1)C(=O)c1ccc(-c2ccccc2)cc1,14.1µM*,15.8µM*,?,?,-101.4*,-3.5%
COCC(=O)N1CCC[C@@]2(CCN(Cc3nccs3)C2)C1,-15.8%,·,·,·,·,-0.1%
NC(=O)[C@@H]1CC2(CC(c3cccc(NC(=O)CC(c4ccccc4)c4ccccc4)c3)=NO2)CN1C(=O)c1ccc(Cl)cc1 (some centres undefined),-27.2%,·,·,?,-72.4*,0.9%
CC(=O)OCC(NC(=O)C(COCc1ccccc1)NC(=O)OC(C)(C)C)C1OC(n2ccc(=O)[nH]c2=O)C(OC(C)=O)C1OC(C)=O (centres undefined),·,·,·,·,·,3.7%
CCOc1ccc(C(C)(C)COCc2cccc(Oc3ccccc3)c2)cc1,·,·,·,·,-8.2,·
O=C(Nc1ccn(Cc2ccc(Cl)cc2)n1)c1ccccc1,9.7%,20.5%,?,-1.9%,27.2,-0.6%
Cc1cccc(-c2nc(CN3CCCC(C(=O)N4CCN(c5cc(Cl)ccc5C)CC4)C3)c(C)o2)c1 (centres undefined),?,?,25.8%[46.1 µM],·,-22.6,·
Cc1ccc(OCC(O)Cn2c(=N)n(CCN3CCCCC3)c3ccccc32)cc1 (centres undefined),?,8.2µM*,?,2.51µM*,-82.4*!,-2.7%
COc1ccc(NC(=O)c2ccc3oc(=O)c(S(=O)(=O)c4ccc(C)cc4)cc3c2)cc1OC,?,-19.6%[46.1 µM],-3.1%[46.1 µM],·,17.2,·
CC(C)OP(=O)(OC(C)C)/C(C=O)=N\Nc1ccc([N+](=O)[O-])cc1,-29.7%,·,·,?,-90.6*,5.1%
COC(=O)C1=C(c2cc3ccccc3s2)C[C@@H]2CC[C@H]1N2C(=O)NC1CC1,-17.0%,·,·,?,-63.5*,·
N=c1n(CCO)c2ccccc2n1Cc1ccccc1Cl,-5.4%,?,?,22.4µM*,-9.7,-6.0%
COc1ccc(C2=NN(CCC(=O)NCCc3ccccc3)C(=O)CC2)cc1,2.4%,·,-29.2%[46.1 µM],·,13.7,·
COc1ccc(Cn2c(=O)n(Cc3ccco3)c(=O)c3oc4ccccc4c32)cc1,-18.0%,·,2.4%[46.1 µM],·,-31.3,·
O=C(Nc1nc2ccccc2n1CCN1CCOCC1)c1ccc(Cn2cc([N+](=O)[O-])cn2)o1,-11.5%,?,?,-12.1%,-9.8,-14.4%
CCOP(=O)(OCC)c1cccc(OP(=O)(c2cccc([N+](=O)[O-])c2)c2cccc([N+](=O)[O-])c2)c1,-7.0%,1.0%[46.1 µM],-12.1%,17.7%,63.5,1.8%
O=C(CN(c1ccc(Cl)cc1)S(=O)(=O)c1ccc(Cl)c([N+](=O)[O-])c1)NCCc1ccccc1,6.4%,?,-2.2%,11.2µM*,36.7,3.9%
CCC(C(=O)Nc1ccsc1C(=O)OC)c1ccccc1 (centres undefined),?,9.7%[46.1 µM],15.3%,-16.6%,-67.3*,-1.3%
CC1(C)Cc2c(c(N3CCCC3)nc3sc4c(N5CCNCC5)ncnc4c23)CO1,-24.9%,·,·,14.1µM*,·,7.3%
Cn1c(SSc2ccc(-c3cccnc3)n2C)ccc1-c1cccnc1,?,12.6µM*,?,-16.9%,-36.7,·
Nc1nc(-c2ccc(Br)cc2)cs1,-5.6%,7.2%,?,-25.8%,4.0,9.0%
SMILES,FMDV antiviral,Marburg entry inh,Lassa entry inh,HCV inhibitor,HCMV inh,FBPA Giardia inh
Cc1nonc1OCCCNc1ccc([N+](=O)[O-])cc1Cl,35.6%,13.0%[46.1 µM],5.5%,10.2%,-77.7*,1.2%
Cc1cc(SCC(=O)OC/C(O)=C(\C#N)c2nc3ccccc3[nH]2)c(C)cc1Br,?,?,?,2.2%,?,-11.8%
N#Cc1ccc2c(c1)C[C@]1(CCCCN3C(=O)c4ccccc4C3=O)Oc3c(c(=O)oc4ccccc34)C2O1,·,·,·,·,·,-3.7%[12.9 µM]
COc1ccc(CCNC(=O)C(=O)c2c[nH]c3ccccc23)cc1,3.5%,·,·,·,·,·
COc1ccc(-c2oc3ccc(N4CCOCC4)cc3c2C#CCO)cc1,28.2µM*,·,·,?,-67.0*,·
COc1cccc(NC(=O)c2oc3ccc(S(=O)(=O)N4CCCCCC4)cc3c2C)c1,-20.8%,·,-9.6%[46.1 µM],·,-20.5,·
Cc1ccnc(NC(=O)Nc2ccc(F)cc2)c1,33.0%,?,-22.0%,12.7%,42.6,-2.8%

# Source: PubChem BioAssay (National Center for Advancing Translational Sciences (NCATS))
